Measurements published in PubChem BioAssay AID1445 (SRMLSC, 2008).
Out of some 220,000 compounds screened, about 910 (0.41%) were called active.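 Rule for the calls: active = primary inhibition above the hit cutoff, then over 50% inhibition at one or more dose response concentrations (cut at about 23% in these data, passing the limit was not always enough); inconclusive = conflicting primary data, or primary hits not chosen for dose response; inactive = low primary inhibition, or under 50% at every dose.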 The list comes from a sample in which actives are over-represented; it also holds similar structures and randomly drawn compounds. Potency and affinity values are given separately.

Each molecule was assayed against Aminopeptidase N (Plasmodium falciparum (isolate 3D7)) (UniProt O96935) (assay: malaria alanyl aminopeptidase activity blockers – biochemical, fluorogenic H-Leu-NHMec substrate, 1536-well (AID 1445;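 note: plate controls were DMSO full reaction for no effect and no enzyme background for full effect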)). Settings: recombinant M1AAP, H-Leu-NHMec fluorogenic kinetic assay; at 30 µM, active compounds read high unless noted.
Aminopeptidase N (Plasmodium falciparum (isolate 3D7)), sequence (O96935 whole entry, looked up): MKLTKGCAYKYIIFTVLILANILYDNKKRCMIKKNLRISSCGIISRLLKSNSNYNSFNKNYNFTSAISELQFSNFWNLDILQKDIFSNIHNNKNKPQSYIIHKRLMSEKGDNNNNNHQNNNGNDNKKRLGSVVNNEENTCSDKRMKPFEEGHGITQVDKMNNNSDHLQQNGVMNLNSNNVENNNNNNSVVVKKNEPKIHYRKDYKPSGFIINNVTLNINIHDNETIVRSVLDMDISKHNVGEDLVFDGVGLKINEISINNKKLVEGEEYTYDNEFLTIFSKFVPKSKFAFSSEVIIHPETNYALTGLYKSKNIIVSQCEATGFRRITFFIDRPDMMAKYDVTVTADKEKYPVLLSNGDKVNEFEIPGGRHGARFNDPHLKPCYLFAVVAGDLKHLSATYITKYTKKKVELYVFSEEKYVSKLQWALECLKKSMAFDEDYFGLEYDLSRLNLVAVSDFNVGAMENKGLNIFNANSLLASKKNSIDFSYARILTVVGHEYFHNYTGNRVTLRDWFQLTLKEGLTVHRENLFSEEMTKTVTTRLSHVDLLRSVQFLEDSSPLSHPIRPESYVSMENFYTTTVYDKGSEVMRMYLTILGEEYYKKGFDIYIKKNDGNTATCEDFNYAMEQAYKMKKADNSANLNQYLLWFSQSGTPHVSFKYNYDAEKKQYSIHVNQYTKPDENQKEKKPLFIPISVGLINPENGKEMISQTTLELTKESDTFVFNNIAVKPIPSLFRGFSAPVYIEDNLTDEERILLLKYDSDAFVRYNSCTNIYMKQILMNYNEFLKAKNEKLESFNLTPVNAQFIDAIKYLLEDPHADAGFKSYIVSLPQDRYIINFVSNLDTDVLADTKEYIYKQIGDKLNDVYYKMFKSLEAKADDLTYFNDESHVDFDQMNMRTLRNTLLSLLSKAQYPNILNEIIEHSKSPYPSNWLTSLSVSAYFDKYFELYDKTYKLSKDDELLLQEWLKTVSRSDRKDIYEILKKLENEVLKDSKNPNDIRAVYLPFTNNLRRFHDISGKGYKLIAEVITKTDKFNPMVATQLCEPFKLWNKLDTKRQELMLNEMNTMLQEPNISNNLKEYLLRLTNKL
With `Cc1ccc(-c2cc(-c3ccccc3)c3c(N)c(S(C)(=O)=O)sc3n2)cc1` the inhibition was 14.5% (inactive).
In the case of `Cc1cc(C)nc(NC(=O)/C=C/c2ccc3c(c2)OCO3)c1`, the inhibition is reported as 4.5% (inactive).
For `O=C(CNC(=O)c1ccccc1Br)N/N=C/c1ccc(O)cc1`, the inhibition was -0.27% (inactive).
With `O=C(N/N=C(\CC(=O)c1cccs1)C(F)(F)F)c1cccnc1` the inhibition was 22.1% (inactive).
`Cc1cc(C)c(C#N)c(SCC(=O)c2cccs2)n1` was tested, and the inhibition was 2.39% (inactive).
For `O=C(NCc1ccc2c(c1)OCO2)C1CCCN(S(=O)(=O)c2cccc3cccnc23)C1` (stereo not drawn), the inhibition was 18.6% (inactive).
`CS(=O)(=O)NCc1ccc(C(=O)O)cc1` was tested, and the inhibition was 9.65% (inactive).
For `CCOC(=O)NC(=O)/C(C=Nc1ccc(Cl)cc1)=C(\C)O`, the inhibition was 10.5% (inactive).
In the case of `CCN1CCN(CC(=O)N/N=C/c2ccc(F)cc2F)CC1`, the inhibition is reported as 15.6% (inactive).
`CCc1nnc(NC(=O)CSc2nnc(CNc3cccc(C)c3)n2-c2ccccc2)s1` was tested, and the inhibition was 0.64% (inactive).
In the case of `Cc1cc(N2CCN(c3ccccn3)CC2)n2c(nc3ccccc32)c1C#N`, the inhibition is reported as -0.82% (inactive).
With `O=C(N/N=C/c1ccc([N+](=O)[O-])o1)c1cc2c(ccc3ccccc32)o1` the inhibition was 5.62% (inactive).
For `CN1CCN(C(=O)CCNC(=O)Cn2ccc3ccccc3c2=O)CC1`, the inhibition was 2.23% (inactive).
With `CC1(C)CC(=O)C(/C=N/n2cnc3ccccc3c2=O)=C(O)C1` the inhibition was 11.3% (inactive).
In the case of `CCOc1ccc(NC(=O)c2ccccc2NC(=O)CN(C)CC(=O)Nc2ccc(C)cc2)cc1`, the inhibition is reported as 1.3% (inactive).
In the case of `O=C1NC(c2ccccc2)=C(c2ccccc2)C1=O`, the inhibition is reported as 18.7% (inactive).
For `CCC(C)(C(=O)NC1CCCCC1)N(CC1CCCO1)C(=O)CNC(=O)c1ccccc1` (stereo not drawn), the inhibition was 4.25% (inactive).
With `CCc1nnc(NS(=O)(=O)c2ccc(NC(=S)NC(=O)c3ccncc3)cc2)s1` the inhibition was 4.45% (inactive).
In the case of `COc1ccccc1C(=O)Nc1ccccc1C(=O)N1CCCC1`, the inhibition is reported as 5.88% (inactive).
With `COc1ccc(N2CCN(CC(=O)Nc3nnc(-c4ccccc4)s3)CC2)cc1` the inhibition was 23.4% (active).
With `O=C1C(C=Nc2ccccc2O)=C(O)c2ccccc21` the inhibition was 20.6% (inactive).
`CCNc1c([N+](=O)[O-])c(=O)oc2ccccc12` was tested, and the inhibition was 7.91% (inactive).
With `O=C(O)CSCC(=O)Nc1ccc(-c2nc3ccccc3s2)cc1` the inhibition was 7.28% (inactive).
For `Cc1oc2c(cc(NS(=O)(=O)c3cccs3)c3ccccc32)c1C(=O)OC(C)C`, the inhibition was 3.76% (inactive).
For `C/C(=N\NC(=O)COc1ccc(C(C)(C)C)cc1)c1ccc(OC(F)F)cc1`, the inhibition was 6.66% (inactive).
With `CCOC(=O)C(NC(=O)C1CCCN1C(=O)OCc1ccccc1)C(=O)OCC` (stereo not drawn) the inhibition was -8.77% (inactive).
`CCN(CC)C(C(=O)NC1CCCCC1)c1ccc(C)cc1` (stereo not drawn) was tested, and the inhibition was -1.29% (inactive).
`Cc1nn(-c2ccccc2)c(C)c1N` was tested, and the inhibition was -5.19% (inactive).
For `COc1ccc(CCNC(=O)COC(=O)c2ccc(N3CCCC3=O)cc2)cc1`, the inhibition was -2.72% (inactive).
For `O=C(CNC(=O)c1ccncc1)N/N=C/c1cc(Br)ccc1OCc1ccccc1`, the inhibition was 5.07% (inactive).
`O=C(Nn1c(-c2ccccc2)nc2ccccc2c1=O)C1CCC1` was tested, and the inhibition was 8.13% (inactive).
For `C=CCn1c(SCC(=O)NC23CC4CC(CC(C4)C2)C3)nc2cc(C(=O)O)ccc2c1=O`, the inhibition was 2.59% (inactive).
In the case of `COCc1cc(C)nc(OCC(=O)N/N=C/c2ccco2)c1C#N`, the inhibition is reported as 9.71% (inactive).
In the case of `CC(C)Cn1c(SCC(=O)N2CCN(C(=O)c3ccco3)CC2)nc2ccccc2c1=O`, the inhibition is reported as 7.56% (inactive).
`CCCNc1ncccc1C(N)=O` was tested, and the inhibition was -1.06% (inactive).
With `O=C(Nc1nc2c(Br)cc(Br)cc2c(=O)s1)c1ccco1` the inhibition was 3.61% (inactive).
For `Cc1cccc(C)c1NC(=O)CSc1nnc(-c2ccco2)c(-c2ccco2)n1`, the inhibition was 17.6% (inactive).
For `CCCc1cc(=O)oc2c(C)c3occ(C)c3cc12`, the inhibition was -0.02% (inactive).
In the case of `COc1ccc(NC(=O)CSc2ccc(-c3cccs3)nn2)c(OC)c1`, the inhibition is reported as 4.92% (inactive).
With `COc1cc2c(cc1OC)-c1cc(Nc3ccc4c(c3)OCCO4)nc(=O)n1CC2` the inhibition was 24.9% (active).
`Cc1cc(O)c(C=Nc2cccc(Cl)c2)c(=O)o1` was tested, and the inhibition was 13.6% (inactive).
In the case of `CCOc1nonc1C(=N)/C(C(C)=O)=C(\C)O`, the inhibition is reported as -1.51% (inactive).
In the case of `O=C(Cn1nnc2ccccc21)Nc1ccccc1[N+](=O)[O-]`, the inhibition is reported as -1.91% (inactive).
With `O=C(NCc1cccs1)C1CCCN(S(=O)(=O)c2cccs2)C1` (stereo not drawn) the inhibition was 14.9% (inactive).
For `Nc1nonc1C(=O)N/N=C/c1ccc(Br)o1`, the inhibition was 15.9% (inactive).
For `N#Cc1c(NC(=O)Cn2c(=O)oc3ccccc32)oc(-c2ccccc2)c1-c1ccccc1`, the inhibition was 4.71% (inactive).
`N#Cc1cc(C(=O)c2cc(F)ccc2O)cn(Cc2ccccc2)c1=O` was tested, and the inhibition was 7.68% (inactive).
In the case of `O=C(N/N=C\c1cccnc1)C1c2ccccc2Oc2ccccc21`, the inhibition is reported as 3.5% (inactive).
In the case of `CC1CCc2nc3ccc(S(=O)(=O)N4CCC(C(=O)NC5CCCC5)CC4)cc3c(C(=O)O)c2C1` (stereo not drawn), the inhibition is reported as 23.4% (active).
In the case of `C=C(C)COc1ccc2c(C)c(CC(=O)OC)c(=O)oc2c1C`, the inhibition is reported as 13.3% (inactive).
For `CCN(CC)Cc1c(O)c(Cl)cc2c3c(c(=O)oc12)CCCC3`, the inhibition was 9.62% (inactive).
`Cc1ccc(Cl)cc1N1CCN(C(CC(C)C)c2nnnn2CC2CCCO2)CC1` (stereo not drawn) was tested, and the inhibition was -6.33% (inactive).
In the case of `Cc1csc(SCC(=O)NC2CCCCC2)n1`, the inhibition is reported as -5.21% (inactive).
With `Cc1nn2c(N3CCOCC3)c3c(nc2c1-c1ccccc1)CCCC3` the inhibition was 4.17% (inactive).
In the case of `CC(C)(C)NC(=O)COc1ccccc1C#N`, the inhibition is reported as -0.28% (inactive).
With `O=C(O)c1ccccc1C(=O)NNc1cccc(Cl)n1` the inhibition was 0.28% (inactive).
`CCc1ccc(NC(=O)COc2ccc(/C=C(/C#N)c3nc4ccccc4[nH]3)cc2OC)cc1` was tested, and the inhibition was 11% (inactive).
For `Cc1ccc(NC(=O)Cn2c(/C=C/c3ccccc3)nc3ccccc32)cc1C`, the inhibition was 7.46% (inactive).
For `CS(=O)(=O)C1=NSC2=NC(=O)/C(=C\c3cccn3-c3ccccc3Cl)C(=N)N21`, the inhibition was 12.3% (inactive).
In the case of `CCCCn1nnnc1NCc1cccnc1`, the inhibition is reported as 4.66% (inactive).
For `CC(=O)Cc1nsc(NC(=O)c2ccco2)n1`, the inhibition was 0.74% (inactive).
For `CCc1nnc(NC(=O)C2CCCN(c3nc(C)cc(C)n3)C2)s1` (stereo not drawn), the inhibition was 3.57% (inactive).
In the case of `O=C(CN1CCC(NC(=O)c2ccc(F)cc2)CC1)NCc1ccccc1F`, the inhibition is reported as 31.9% (inactive).
In the case of `O=C(NCc1ccco1)c1nn2c(C(F)(F)F)cc(-c3cccs3)nc2c1Br`, the inhibition is reported as 15.8% (inactive).
For `COc1cc(NC(=O)c2cccs2)c(OC)cc1NC(=O)CCn1nnc2ccccc21`, the inhibition was 25% (active).
With `CCCCc1cc(=O)oc2cc(OCC(=O)N(CC)CC)c(Cl)cc12` the inhibition was 6.8% (inactive).
For `CCCCc1cc(=O)oc2cc(O)ccc12`, the inhibition was 31.7% (inactive).
For `N/C(=N\OC(=O)CCn1cccc(C(F)(F)F)c1=O)c1ccc(Cl)cc1`, the inhibition was -1.85% (inactive).
For `COc1ccc(C2c3c(noc3C)CC(C)(O)C2C(C)=O)cc1` (stereo not drawn), the inhibition was 0.23% (inactive).
For `CCC(=O)NC(=S)Nc1ccc(N2CCOCC2)cc1`, the inhibition was 4.46% (inactive).
For `CN1CCN(Cc2nc3ccccc3c(=O)n2Cc2nc(-c3ccc4ccccc4c3)cs2)CC1`, the inhibition was -1.75% (inactive).
In the case of `Cc1nc(/C(=N/O)C(N)=O)cs1`, the inhibition is reported as 3.08% (inactive).
In the case of `COc1ccc(Nc2cc(Cl)nc(N)n2)cc1`, the inhibition is reported as 4.08% (inactive).
`COc1ccc(NC(=O)NCc2ccco2)c(OC)c1` was tested, and the inhibition was 1.06% (inactive).
`COc1cc(NS(=O)(=O)c2ccc(NC(=S)NC(=O)c3ccco3)cc2)nc(OC)n1` was tested, and the inhibition was 16.3% (inactive).
With `CCCNC(=O)C1CCN(S(=O)(=O)c2ccc3nc4c(c(C(=O)O)c3c2)CCCCC4)CC1` the inhibition was 25.7% (active).
For `O=C(CCC1CC(=O)Nc2ccccc21)NCc1ccc(F)cc1` (stereo not drawn), the inhibition was 5.98% (inactive).
`O=C1c2ccccc2C(=O)N1c1nc2nccc(-c3ccccc3)n2n1` was tested, and the inhibition was -0.09% (inactive).
In the case of `Cc1cccc2cc(COC(=O)C(C)(C)C)c(=O)[nH]c12`, the inhibition is reported as 4.55% (inactive).
For `O=C(NCc1ccccc1)c1ccc2c(c1)C(=O)N(Cc1ccncc1)C2=O`, the inhibition was -0.3% (inactive).
In the case of `COc1ccc(C2/C=C\CN(Cc3ccco3)CC(=O)N2Cc2ccc(F)cc2)cc1` (stereo not drawn), the inhibition is reported as 4.94% (inactive).
In the case of `NC(=O)C(=O)N/N=C/c1c(F)c(F)c(F)c(F)c1F`, the inhibition is reported as 13.6% (inactive).
In the case of `CC1Nc2ccccc2C(=O)N1NS(=O)(=O)c1ccccc1` (stereo not drawn), the inhibition is reported as 1.49% (inactive).
With `Nc1nonc1C(=O)N/N=C/c1ccc(-c2cccc(C(=O)O)c2)o1` the inhibition was 16.9% (inactive).
`O=C1NCCCc2nonc21` was tested, and the inhibition was 0.35% (inactive).
For `O=C(Nc1ccc(N2CCCCCC2)cc1)c1ccccc1Cl`, the inhibition was -5.82% (inactive).
For `O=c1c2ccccc2nc(-c2cccc(Cl)c2)n1O`, the inhibition was 26.1% (active).
`COc1cc(/C=C2/SC(=S)N(c3c(C)n(C)n(-c4ccccc4)c3=O)C2=O)ccc1O` was tested, and the inhibition was 11.3% (inactive).
